Compound activity: PubChem BioAssay, National Center for Advancing Translational Sciences (NCATS)
The list is not random: actives were taken first. Their share in the collection is about 21%.
Sm TGR block – blocks Schistosoma mansoni thioredoxin glutathione reductase; Q962Y6; purified TGR, DTNB reduction, TNB absorbance 405 nm; Potency, µM (doses to about 114 µM), inactives show at the highest dose activity change, negative = inhibition, hits mostly inhibitors; actives 3% (n = 360,000); further: potency means the concentration at half of the fitted maximal effect; on the % scale 0 is the no-effect control and ±100 the full control effect; nearly all actives have a fitted effect of over 60% in size
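Kinetic colorimetric format: TGR-catalysed, NADPH-driven DTNB reduction monitored via TNB absorbance. Enzyme dispensed at 20 nM; compound exposure 15 min at room temperature before reaction start.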
Pf growth 48h – inhibits P. falciparum growth in the first generation, 48 h. actives 5.9% (n = 310,000). Potency, µM (top dose mostly 28.7 µM), for inactives: top-dose activity change, negative = inhibition, hits mostly inhibitors. P. falciparum luciferase growth in erythrocytes, 48 h; further: potency means the concentration at half of the fitted maximal effect; on the % scale 0 is the no-effect control and ±100 the full control effect
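A one-generation exposure of luciferase-tagged malaria parasites in RPMI 1640/Albumax erythrocyte culture, 37 C and 5% CO2. Inhibition is inferred from decreased luminescence after adding detection reagent.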
NS1 inh – inhibitors of influenza NS1 protein function. Potency, µM (highest dose often 46.1 µM), for inactives: at the top dose activity, positive = more growth. actives 0.4% (n = 270,000). AID 2326; calls by dose curve; further: potency means the concentration at half of the fitted maximal effect; actives are rising curves; nearly all actives have a fitted effect of over 50% in size
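A cell-based growth assay was used: compounds that relieve NS1-induced slow growth of budding yeast raise OD600. Assay medium was yeast nitrogen base with ammonium sulphate and -URA supplement, pH 6.0, with 2% galactose.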
Cycloheximide cs – affects cycloheximide protein synthesis inhibition readout, counter-screen; actives 12% (n = 300,000); max response, %; cell reporter, cycloheximide protein synthesis inhibition counterscreen; AID 2314; in the data active means max response mostly above about 13%, no sharp cut-off; inactive means mostly below about 14%; further: read at 38.3 µM for the half of the compounds with a filed dose; 0% is about no effect
Pf growth 96h – P. falciparum growth inhibition at 96 hours; P. falciparum luciferase reporter growth, 96 h; Potency, µM (doses to about 28.7 µM), for inactives: top-dose activity change, negative = inhibition, most hits filed as inhibitors; actives 6.9% (n = 320,000); further: potency means the concentration at half of the fitted maximal effect; on the % scale 0 is the no-effect control and ±100 the full control effect
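Luminescence readout: decreased luciferase signal marks inhibited growth of reporter-expressing P. falciparum in infected red cells (2% hematocrit, 0.05% parasitemia final), exposed to compound two generations (96 h, 37 C, 5% CO2).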
Shiga toxin inh – inhibitors of Shiga toxin in Vero cells; Vero cells, Shiga toxin protein synthesis inhibition reporter; inhibition, % at 38.7 µM; actives 9.2% (n = 290,000); AID 2315; in the data active means inhibition mostly above about 28%, no sharp cut-off; inactive means mostly below about 43%; further: 0% is about no effect
An asterisk follows results filed as active; ? = inconclusive; / = not tested or not shown; [ ] = remark or other dose. Unless noted, the call rests on the fitted dose curve; in most records, active means well fitted curve in the direction sought with a large enough effect; inconclusive means small, poorly fitted or top-dose-only effect, or another doubt; inactive means no such curve, though single readings can be large; an effect the other way counts as inactive or inconclusive.

SMILES	Sm TGR block	Pf growth 48h	NS1 inh	Cycloheximide cs	Pf growth 96h	Shiga toxin inh
CCCCNC(=O)CC(C(=O)N1CCc2ccccc21)n1ccnc1 (configuration not stated)	3%	/	7%	-5	21%	26
Cc1cc(SCC(=O)N/N=C/c2ccc(O)c(O)c2O)c(C)cc1Br	35µM*	13µM*	-95%	-3	/	-17
O=C(CCCCn1c(=O)c2ccccc2n(Cc2ccc(Cl)cc2)c1=O)NCc1ccco1	2%	12µM*	-14%	0	25%	-3
CCC(=O)NNc1ncnc2c1cnn2-c1ccc(C)c(Cl)c1	7%	/	/	/	/	/
CCN=C1S/C(=C\c2ccc(OC)c(OCC)c2)C(=O)N1CC	2%	-11%	6%	-2	0%	-16
CCOC(=O)N/N=C/c1ccccc1OCc1ccc(Cl)cc1	4%	2.9µM*	-18%	34*	2.1µM*	50*
CS(=O)(=O)CCC(C(=O)OCc1ccc(Br)cc1)N1C(=O)c2ccccc2C1=O (configuration not stated)	-10%	-3%	-5%	-4	20%	-8
O=C1N/C(=C/c2ccc(N3CCOCC3)o2)C(=O)N1c1cccc(Cl)c1	2.8µM*	-1%	7%	22*	-4%	23
O=C(Cc1ccccc1)N/N=C/c1ccccc1OCc1ccc(Cl)cc1	-6%	-16%	16%	9	9%	-5
Cc1cc(C)c(S(N)(=O)=O)c(C)c1N(C)S(=O)(=O)c1ccc(Cl)cc1	23%	-1%	-7%	1	?	-4
CCOC(=O)N/N=C\c1ccc(C)s1	-6%	60%	8%	29*	-7%	68*
C=CCOc1cccc(C2C(C(=O)c3ccco3)=C(O)C(=O)N2Cc2ccncc2)c1 (configuration not stated)	45µM*	17%	-5%	29*	58%	40*
COc1ccc(C(=O)Nc2ccc(N(C)Cc3ccccc3)c(C(=O)O)c2)cc1	-1%	/	/	/	/	/
O=C(C1COc2ccccc2O1)N(Cc1cccnc1)c1nc2ccc(Cl)cc2s1 (configuration not stated)	0%	/	/	/	/	/
CN(Cc1ccccc1)c1nc(-c2ccc(F)cc2)cc(C(F)(F)F)n1	9%	/	/	-3	/	-2
COc1ccc(OC)c(/C=C/C(=O)Nc2ccc(C(=O)OCCC(C)C)cc2)c1	0%	/	/	/	/	/
COc1ccccc1N1CCN(C2CCCN(Cc3c(F)cccc3F)C2)CC1 (configuration not stated)	0%	16%	-6%	-3	-62%	-1
COc1ccc(N2C(=O)C(Cl)=C(NCc3ccccc3)C2=O)cc1	-22%	/	-35%	22	?	27
COc1cc(NC(=O)NCCn2nnc3cc(S(=O)(=O)N(C)C)ccc32)cc(OC)c1	-5%	/	/	/	/	/
Cc1csc(NC(=O)CSc2ccccc2F)n1	-5%	136%	/	37*	7%	84*
O=C1C(Cl)=C(Nc2ccc(S(=O)(=O)Nc3ccccn3)cc2)C(=O)c2ccccc21	/	/	-26%	/	/	/
O=C(COC(=O)CNS(=O)(=O)c1c(F)cccc1F)NC(=O)NC1CCCCC1	-1%	0%	/	/	-27%	/
CCOC(=O)c1c(NC(=O)COc2ncnc3ccccc23)sc(C)c1CC	4%	3%	10%	-8	?	-10
O=S(=O)(c1ccccc1OC(F)(F)F)N1CCN(c2ccnc3cc(Cl)ccc23)CC1	9%	9.3µM*	-22%	9	2.3µM*	27
COc1ccc(-n2nc([N+](=O)[O-])c(=NCCc3ccccc3)n2O)cc1	-25%	0%	-14%	15*	0%	-8
SMILES	Sm TGR block	Pf growth 48h	NS1 inh	Cycloheximide cs	Pf growth 96h	Shiga toxin inh
Fc1ccc(-c2csc(Nc3ccccn3)n2)c(F)c1	0%	273%	-1%	46*	12%	40*
c1cncc(-c2cnc3ccccc3c2)c1	0%	59%	/	/	52%	/
CCCCN(CCCC)/C(N)=N/c1nc(C)cc(C)n1	-2%	-19%	-1%	-2	?	-23
CC(=O)OC(C)(C)/C=C/C(=O)C(C)(O)C1[C@H](O)C[C@@]2(C)C3CC=C4C(CC[C@@H](O)C4(C)C)[C@]3(CO)C(=O)C[C@]12C (some centres not stated)	-25%	10µM*	3%	-6	1.7µM*	-9
O=C1C2C3C=CC(C3)C2C(=O)N1c1cccc(N2C(=O)C3C4C=CC(C4)C3C2=O)n1 (configuration not stated)	-20%	6%	?	-2	-9%	-3
Cc1ccc2c(CN3CCCCC3)cc(=O)oc2c1	?	35%	8%	21*	19%	28*
CC(C)Cn1c(=O)c2c(nc3n2CCCN3Cc2ccccc2)n(C)c1=O	12%	10µM*	-7%	-4	12µM*	-13
CN(CC(=O)Nc1cccc(F)c1)C(=O)c1cc(-c2cccs2)nn1-c1ccccc1	-14%	-2%	/	/	7%	/
COc1ccc(C)cc1S(=O)(=O)N(CC(=O)Nc1cc([N+](=O)[O-])ccc1C)c1ccc(C)c(C)c1	-3%	10µM*	7%	-3	?	5
COc1ccc(C2=NN(C(=O)CCC(=O)O)C(c3ccc(OC)cc3)C2)cc1 (configuration not stated)	8%	-9%	13%	-2	?	7
Cc1c(NC(=O)C(C)N2C(=O)NC3(CCC(C)CC3)C2=O)c(=O)n(-c2ccccc2)n1C (configuration not stated)	-3%	21%	-2%	8	?	26
COc1ccc(-c2nnc3ccc(SCC(=O)Nc4nc5ccccc5s4)nn23)cc1OC	-8%	8.3µM*	5%	-1	?	-6
Cc1ccc2c(c1)c1c3n2CCN(CC#N)C3CCC1 (configuration not stated)	6%	?	-11%	-1	?	-2
O=c1c2cc3c(cc2n(Cc2ccc(Cl)cc2)c(=O)n1Cc1nc(-c2ccccc2)no1)OCO3	-2%	/	/	/	/	/
Oc1ccc(/C(Cc2ccc3ccccc3n2)=N\Nc2ccccc2)c(O)c1	25µM*	?	/	34*	?	69*
Cn1c(SCc2c(Cl)cccc2Cl)nc(C(F)(F)F)cc1=O	4%	3%	6%	-1	54%	-16
O=C(Nc1ccc(Cc2ccncc2)cc1)C1CCC(N2C(=O)C3CC=CCC3C2=O)CC1 (configuration not stated)	0%	?	-7%	1	/	-17
c1ccc(-c2csc(N3CCN(c4ccccn4)CC3)n2)cc1	10%	73%	-71%	31*	/	78*
O=[N+]([O-])c1cccc(C2NCC(c3ccccc3Cl)c3c2[nH]c2ccccc32)c1 (configuration not stated)	0%	-7%	/	1	13µM*	-5
CCCC(C)NC(=O)COC(=O)c1cc(Br)c(Br)s1 (configuration not stated)	-2%	-12%	/	1	39%	-12
CCOC(=O)N1CCN(c2ccc3nnnn3n2)CC1	0%[11.4 µM]	/	1%	-3	2.1µM*	-18
CCOC(=O)c1ccc(NC(=O)C2CCCN(S(=O)(=O)c3ccc(F)cc3)C2)cc1 (configuration not stated)	-15%	/	17%	-3	8.3µM*	-16
O=C1c2c([N+](=O)[O-])cc([N+](=O)[O-])cc2S(=O)N1Cc1ccccc1 (configuration not stated)	40µM*	0%	/	3	?	18
CN(Cc1ccccc1)Cc1nc2c(c(=O)n(C)c(=O)n2C)n1CCCc1ccccc1	1%	-19%	-96%	-2	10µM*	-4
